± gives the standard deviation of the averaged measurements.
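Also: End-point A600 read in BHI broth at 37 °C with 2% DMSO, inhibition computed as (1 − OD with compound plus ceftriaxone ÷ OD with ceftriaxone only) × 100.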

For the assay, the system named is Listeria monocytogenes 10403S. Kind of assay: growth inhibition relative to ceftriaxone-alone control; higher = stronger potentiation of ceftriaxone growth inhibition. Conditions: 10 µM; ceftriaxone 1 ug/ml; 12 h.
For `COc1cccc(/C=N/Nc2ncnc3c2cnn3-c2cccc(OC)c2)c1`, the growth inhibition was -3.29 ± 11%.
Consider `N#Cc1cccc(Nc2ncc(-c3ccccc3)o2)c1`, for which the growth inhibition was -4.01 ± 1.7%.
With `Nc1nc(Nc2ccc(S(N)(=O)=O)cc2)nn1C(=O)c1c(F)cccc1F`, the growth inhibition was 27.6 ± 6.5%.
For the compound `Cn1cc(-c2ccc3ncc(Cc4ccc5ncccc5c4)n3n2)cn1`, the growth inhibition was -1.22 ± 3.1%.
For `COc1cc(C=NNc2ncnc3c2cnn3-c2ccccc2)ccc1O`, the growth inhibition was determined as 3.9 ± 5.4%.
With `CS(=O)(=O)CCNCc1ccc(-c2ccc3ncnc(Nc4ccc(OCc5cccc(F)c5)c(Cl)c4)c3c2)o1` [Lapatinib Ditosylate (Tykerb)] the figure was 42 ± 16%; with `CCn1c(-c2nonc2N)nc2c(N3CCCC3)nccc21`, 18.7 ± 38%; with `CN1CCN(c2ccc3nc(-c4c(N)c5c(F)cccc5[nH]c4=O)[nH]c3c2)CC1` [Dovitinib Dilactic Acid (TKI258 Dilactic Acid)], 33.4 ± 20%.
Consider `CN(c1ccc(NC(=O)Nc2c(Cl)cccc2Cl)cc1)c1ccnc(Nc2cccc(CS(C)(=O)=O)c2)n1`, for which the growth inhibition was -2.91 ± 0.88%.
Consider `O=C(NOCC1CC1)c1ccc(F)c(F)c1Nc1ccc(I)cc1Cl`, for which the growth inhibition was determined as 8.54 ± 25%.
Turning to `O=C(Nc1ccc(OC(F)(F)F)cc1)c1sccc1NCc1ccnc2ccccc12`, the growth inhibition was determined as 35.9 ± 3.9%.
`CN(C)C1CCN(C(=O)c2ccc(NC(=O)Nc3ccc(-c4nc(N5CCOCC5)nc(N5CCOCC5)n4)cc3)cc2)CC1`: the growth inhibition stood at 22.7 ± 7.4%.
The figure for `CN(C)c1ccc2c(c1)/C(=C/Nc1ccc(S(N)(=O)=O)cc1)C(=O)N2` is 1.99 ± 14%; for `COc1ccc(CNC(=O)c2ccc(-c3cc(-c4nnc(C)o4)ccc3C)cc2)cc1` it is 9.02 ± 3.7%.
The figure for `Cc1c(CN2CCN(C(=O)[C@H](C)O)CC2)sc2c(N3CCOCC3)nc(-c3cnc(N)nc3)nc12` is 22.8 ± 8.1%.

The values are drawn from the supplement of paper PMC5641865, “A screen for kinase inhibitors identifies antimicrobial imidazopyridine aminofurazans as specific inhibitors of the Listeria monocytogenes PASTA kinase PrkA” (The Journal of Biological Chemistry, 2017).
